Compounds with a hit are over-represented: about 12% of the library has one in this group of screens.
HP1b binding inh – inhibitors of HP1-beta chromodomain binding to methylated histone tails. AlphaScreen HP1-beta / biotin-H3K9me3 peptide binding. P83916. 390,000 compounds, 0.56% hits. AID 540317. Potency, µM (series often up to 114 µM), most hits filed as inhibitors; also: nearly all actives have a fitted effect of over 70% in size
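HP1-beta protein (50 nM final) preincubated 30 min at room temperature with biotinylated H3(1-18)K9me3 peptide (50 nM) in PBS pH 7.4, 0.01% Tween-20, then compound added for 30 min. AlphaScreen streptavidin donor/nickel chelate acceptor beads (10 ug/mL final), 30 min dark, luminescence read.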
BAZ2B inh – blocks human BAZ2B; Q9UIF8; AlphaScreen BAZ2B-H3K14Ac peptide displacement; Potency, µM (titrated, usually from 114 µM), usual class: inhibitors; 360,000 compounds, 4.4% hits; AID 504333; also: nearly all actives have a fitted effect of over 60% in size
Target sequence (Q9UIF8 whole entry, looked up): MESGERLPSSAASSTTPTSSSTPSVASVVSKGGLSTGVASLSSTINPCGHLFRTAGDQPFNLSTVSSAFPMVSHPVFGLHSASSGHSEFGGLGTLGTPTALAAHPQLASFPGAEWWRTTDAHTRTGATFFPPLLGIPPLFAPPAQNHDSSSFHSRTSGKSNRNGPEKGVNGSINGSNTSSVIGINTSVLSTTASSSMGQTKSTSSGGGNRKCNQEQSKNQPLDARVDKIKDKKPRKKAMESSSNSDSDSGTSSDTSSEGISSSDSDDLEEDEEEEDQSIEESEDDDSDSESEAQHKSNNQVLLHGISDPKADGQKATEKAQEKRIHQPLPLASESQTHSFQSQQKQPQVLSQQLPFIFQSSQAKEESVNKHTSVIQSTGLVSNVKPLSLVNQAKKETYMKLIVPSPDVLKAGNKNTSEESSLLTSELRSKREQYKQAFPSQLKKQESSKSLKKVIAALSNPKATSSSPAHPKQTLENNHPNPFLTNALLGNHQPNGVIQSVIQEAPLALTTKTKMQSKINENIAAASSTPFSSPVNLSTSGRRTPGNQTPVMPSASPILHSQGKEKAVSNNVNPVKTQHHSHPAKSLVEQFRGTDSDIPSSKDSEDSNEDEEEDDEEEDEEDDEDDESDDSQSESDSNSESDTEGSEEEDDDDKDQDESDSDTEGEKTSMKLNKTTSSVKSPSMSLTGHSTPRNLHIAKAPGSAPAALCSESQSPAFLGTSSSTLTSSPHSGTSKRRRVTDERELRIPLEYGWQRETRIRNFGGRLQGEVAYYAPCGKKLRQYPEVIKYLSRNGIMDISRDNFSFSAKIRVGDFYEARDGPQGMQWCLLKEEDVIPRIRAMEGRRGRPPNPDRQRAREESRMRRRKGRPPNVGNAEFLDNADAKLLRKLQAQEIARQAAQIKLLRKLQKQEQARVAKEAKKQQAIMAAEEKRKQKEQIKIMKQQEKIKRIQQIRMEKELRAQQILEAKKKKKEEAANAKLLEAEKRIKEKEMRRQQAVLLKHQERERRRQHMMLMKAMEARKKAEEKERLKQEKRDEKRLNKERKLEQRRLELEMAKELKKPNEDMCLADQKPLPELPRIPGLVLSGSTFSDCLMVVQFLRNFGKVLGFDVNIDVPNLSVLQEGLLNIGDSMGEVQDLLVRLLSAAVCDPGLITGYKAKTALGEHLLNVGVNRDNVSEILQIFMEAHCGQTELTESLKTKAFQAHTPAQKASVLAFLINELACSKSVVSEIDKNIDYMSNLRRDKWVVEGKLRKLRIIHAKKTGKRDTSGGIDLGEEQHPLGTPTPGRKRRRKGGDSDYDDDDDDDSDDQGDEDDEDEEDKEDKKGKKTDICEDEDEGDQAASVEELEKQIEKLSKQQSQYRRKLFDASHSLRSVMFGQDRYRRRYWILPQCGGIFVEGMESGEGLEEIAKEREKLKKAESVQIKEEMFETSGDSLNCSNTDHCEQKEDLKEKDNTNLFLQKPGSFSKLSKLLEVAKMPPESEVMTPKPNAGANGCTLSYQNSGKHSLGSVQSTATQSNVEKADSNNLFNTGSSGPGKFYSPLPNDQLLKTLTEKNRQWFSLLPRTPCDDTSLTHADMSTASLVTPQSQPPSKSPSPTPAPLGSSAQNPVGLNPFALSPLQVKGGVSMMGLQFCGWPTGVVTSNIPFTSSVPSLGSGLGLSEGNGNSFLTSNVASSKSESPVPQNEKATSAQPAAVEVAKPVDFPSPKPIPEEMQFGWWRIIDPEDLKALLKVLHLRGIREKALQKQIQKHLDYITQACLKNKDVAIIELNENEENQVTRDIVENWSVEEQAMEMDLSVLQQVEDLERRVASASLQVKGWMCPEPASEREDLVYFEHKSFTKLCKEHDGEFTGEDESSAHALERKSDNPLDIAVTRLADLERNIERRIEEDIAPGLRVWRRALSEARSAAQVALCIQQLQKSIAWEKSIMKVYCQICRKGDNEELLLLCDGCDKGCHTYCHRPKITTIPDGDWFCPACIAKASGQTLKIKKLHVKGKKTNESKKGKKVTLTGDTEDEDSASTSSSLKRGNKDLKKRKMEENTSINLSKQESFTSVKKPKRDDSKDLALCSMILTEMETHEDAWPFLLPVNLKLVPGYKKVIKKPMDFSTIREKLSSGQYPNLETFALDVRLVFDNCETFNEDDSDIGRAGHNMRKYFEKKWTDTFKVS
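BAZ2B 50 nM plus b-H3(5-23)K14Ac 50 nM, PBS pH 7.4/0.01% Tween-20, 30 min RT; compound added (max 110 uM), 30 min RT; streptavidin donor/Ni-chelate acceptor beads 10 ug/mL final, 20 min dark; AlphaScreen read.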
JMJD2A Tudor – JMJD2A Tudor domain (human) inhibition | O75164 | AlphaScreen JMJD2A-Tudor / H3K4me3 peptide binding | 390,000 compounds, 4.4% hits | Potency, µM (highest dose often 114 µM), usual class: inhibitors; also: nearly all actives have a fitted effect of over 50% in size
Sfp inh – Sfp phosphopantetheinyl transferase inhibition; Biochemical Sfp PPTase activity, qHTS; Potency, µM, hits mostly inhibitors; 310,000 compounds, 3.5% hits; AID 1490;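 also: the enzyme is Sfp with the accession as filed and its product quenches rhodamine fluorescence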
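With Hepes-Na pH 7.6 buffer containing 10 mM MgCl2, Sfp (15 nM) modified BHQ-2-YbbR (12.5 uM) using rhodamine-CoA (5 uM). Two reads 30 minutes apart at 525/598 nm yielded each well's rate.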
PLK1 PBD inh – blocks phosphopeptide binding to human PLK1 polo-box domain; Plk1 PBD binding of FITC phosphopeptide, fluorescence polarization; 360,000 compounds, 2.8% hits; AID 720504; Potency, µM, most hits filed as inhibitors; also: series mostly up to about 57 µM; nearly all actives have a fitted effect of over 65% in size
G9a block – blocks human histone lysine methyltransferase G9a | 350,000 compounds, 8.8% hits | G9a H3K9 monomethylation, AlphaScreen, 2 h | Q96KQ7 | Potency, µM (series often up to 102 µM), hits mostly inhibitors; also: nearly all actives have a fitted effect of over 75% in size
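G9a (20 nM) was preincubated 15 min with compound, then reacted 2 h at room temperature with 500 nM biotin-H3K9 peptide and 20 µM SAM. Monomethyl-H3K9 detected by AlphaScreen using anti-H3K9me1 antibody.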
Hits are given with their value; 0 = inactive; ? = inconclusive; - = not tested or not shown; [ ] = dose if it differs, or a comment. Calls follow the shape of the dose curve; as a rule, active = well fitted curve in the direction sought with a large enough effect; inconclusive = small, poorly fitted or top-dose-only effect, or another doubt; inactive = no such curve, though single readings can be large; an effect the other way counts as inactive or inconclusive.

SMILES | HP1b binding inh | BAZ2B inh | JMJD2A Tudor | Sfp inh | PLK1 PBD inh | G9a block
C/C(=N\Nc1nncc2ccccc12)c1ccc(O)cc1 | 0 | ? | ? | 0 | 0 | ?
O=C(CSc1nnc2ccc3ccccc3n12)Nc1ccccc1Cl | 0 | 0 | 0 | - | - | 0
O=C1OC(c2cccs2)=N/C1=C/c1ccc(-c2cccc(C(=O)O)c2)o1 | ? | 25µM | 50µM | 0 | 0 | 7.9µM
C/C(CCC(C)C)=N\NS(=O)(=O)c1ccc(C)c([N+](=O)[O-])c1 | 0 | 0 | 0 | 0 | ? | 13µM
C(=N\Nc1nc2ccccc2[nH]1)/c1ccccc1 | 0 | 0 | 0 | 0 | 0 | 0[12.7 µM]
CC1(C)C(c2cccs2)=[N+]([O-])C2(CCCCC/C2=N\NC(N)=S)N1O (stereo not given) | 0 | 0 | 0 | 89.1µM | 0 | 0
CC(Oc1cccc(Cl)c1)C(=O)Nc1ccc(N2CCOCC2)cc1N1CCOCC1 (stereo not given) | 0 | ? | ? | - | 0 | 0[2.33 µM]
COC(=O)C1=C(C)OC(N)=C(C#N)C1c1cc2cccc(C)c2nc1Cl (stereo not given) | - | 79.4µM | - | 0 | - | 22.4µM
COc1ccc(CN2CC(=O)N(c3cc(Cl)ccc3OC)C2=S)cc1OC | 0 | 0 | 0 | 0 | ? | ?
Cc1ccc2c(c1)[C@@H]1CN(C)CC[C@@H]1N2S(=O)(=O)c1ccc([N+](=O)[O-])cc1 | 0 | ? | ? | 0 | 0 | ?
COc1cccc(-c2nnc(NC(=O)C(C)C)o2)c1 | 0 | 79µM | ? | 0 | 0 | 8.9µM
Cc1ccc(OCCCNC2CCCC2)cc1 | 0 | ? | 22.4µM | 0 | 0 | 12.6µM
COc1cccc(N2C(=O)C(CC(=O)Nc3cccc(F)c3)N(C3CCCC3)C2=O)c1 (stereo not given) | 0 | 0 | 0 | - | - | ?
COc1cccc(/C=N/NC(=O)c2c(C)nc3ccc(Br)cn23)c1O | 0 | 7.94µM | 35.5µM | 0 | ? | 0
Cc1c(C(=O)O)sc2nc3n(c(=O)c12)CCC3 | 0 | ? | 50µM | 0 | 0 | 40µM
C/C(=N\Nc1nncc2ccccc12)c1ccc(C(C)(C)C)cc1 | 0 | 56.2µM | 0 | 0 | 0 | 0[2.33 µM]
CSC1=NCCN1C(=O)C(C)Oc1ccccc1 (stereo not given) | 0 | 0 | 0 | 0 | 29.9µM | 0
C/C=C/OC(=O)NC(c1ccccc1)[C@@]1(C(=O)OC)CCCC1=O (stereo not given in full) | - | - | - | 0 | - | -
CC(=O)Nc1nc(=S)n(-c2ccccc2)[nH]1 | ? | ? | 17.8µM | 15.8µM | 26.7µM | 3.98µM
O=C(N/N=C\c1ccc(CN(Cc2ccc(Cl)cc2)S(=O)(=O)c2ccccc2)o1)C(=O)Nc1ccc(F)cc1 | 0 | 0 | 0[11.4 µM] | 0 | 26.7µM | ?
CC(C)(C)n1cnc2cc(NCc3cccs3)ccc21 | 0 | 0 | 0 | 0 | 0 | 0
COc1ccccc1/C=C1\SC(=S)N(CCC(=O)Nc2ccc(C(=O)O)c(O)c2)C1=O | ? | 50µM | ? | 0 | ? | 50µM
CC1=C/C(=N\OS(=O)(=O)c2ccccc2)C(C(C)C)=CC1=O | ? | 35.5µM | ? | 0 | 0 | 8.91µM
Cc1nc(Nc2ccncc2)c2oc3ccccc3c2n1 | 0 | 0 | 0 | 0 | 0 | 0
CCOc1ccccc1-c1n[nH]c(=S)o1 | 0 | ? | 39.8µM | 0 | 0 | 1.78µM
SMILES | HP1b binding inh | BAZ2B inh | JMJD2A Tudor | Sfp inh | PLK1 PBD inh | G9a block
Cc1ccc(N/C=C2/Sc3ccccc3NC2=O)cc1 | 0 | 0 | 0 | 0 | 0 | 0
CC(=O)N1C[C@H]2CON(C)[C@H]2C[C@H]1c1ccccc1 | - | - | - | - | 0 | -
Cc1noc(C)c1COC(=O)c1ccc(F)c(S(=O)(=O)N2CCOCC2)c1 | 0 | 0 | 0 | - | 0 | 0
CC1CCC2C(C1)Nc1c(C(=O)O)cccc1C2(C)C (stereo not given) | 0 | 79µM | 0 | 0 | 0 | -
COc1ccc(N2CCN(C(=O)c3ccc(C)c(NC(=O)c4nsc5ccccc45)c3)CC2)cc1 | 0 | ? | 0 | - | - | 0
CCCCCC#CCC#CCC#CCC#CCCCC(=O)O | - | 3.98µM | - | 0 | - | 10µM
CC(OC(=O)c1ccc(Cl)cc1)C(=O)NCC1CCCCC1 (stereo not given) | 0 | 0 | 0 | - | 0 | 0
CC(C)(CO)[C@H](O)C(=O)NCCC(=O)O | - | - | - | 0 | - | 0[21.5 µM]
O=C(O)Cc1ccc(C(=O)c2ccccc2F)s1 | 0 | 0 | 0 | 0 | 0 | 45µM
O=C1c2ccccc2C(c2nnnn2-c2ccc3c(c2)OCCO3)N1Cc1ccco1 (stereo not given) | - | - | - | - | 0 | -
CSc1ncc(C(=O)O)n1-c1ccc(F)cc1 | 0 | 0 | 0 | 0 | 0 | 0
COC(=O)[C@H](COC(C)(C)C)NC(=O)O[C@@H]1C(=O)c2cc(OC)ccc2O[C@H]1c1ccc(OC)c(Br)c1 | - | - | - | 0 | - | -
O=C(Nc1cccc(F)c1)C1CCCN(S(=O)(=O)c2ccccc2)C1 (stereo not given) | 0 | 0 | 0 | 0 | 0 | 0
Cc1ccc(NCc2nc3ccccc3n2CCOc2ccccc2)cc1 | 0 | 22.4µM | 15.8µM | ? | 0 | 2.24µM
Cc1c(Cl)cccc1NC(=O)CC(Cc1ccccc1)C(=O)O (stereo not given) | 0 | 0 | 0 | 0 | 0 | 0
CC(C)(C)OC(=O)C[C@@H]1C/C=C\C[C@H](CC(=O)N[C@H](CO)Cc2ccccc2)C(=O)N[C@@H](Cc2c[nH]c3ccccc23)COC1=O | 0 | - | 0 | - | 0 | -
CS(=O)(=O)N(Cc1ccc(Cl)cc1)c1ccc(C(=O)N2CCN(c3ccccc3)CC2)cc1 | 0 | ? | 89µM | 0 | 0 | 7.9µM
c1ccc(-c2cc(-c3ccccc3)on2)cc1 | 0 | 0 | 0[11.4 µM] | 0 | 13µM | 0
COc1cc(OC)cc(C(=O)NNC(=S)Nc2ccccc2OC)c1 | 0 | 0 | 0 | 0 | 0 | 39.8µM
CCCC(=O)NC(c1ccccc1)c1ccc2cccnc2c1O (stereo not given) | 0 | 25.1µM | 44.7µM | 0 | 0 | 0
O=C(Nc1cc(Cl)ccc1F)C1=COCCO1 | 0 | 0 | 0 | - | 0 | 0[2.33 µM]
CCOC(=O)c1[nH]c(C)c(CCC(=O)NCc2ccc(CC)cc2)c1C | 0 | 0 | 0 | - | - | 0
CC(C)CO/N=C1/C[C@@H](O)[C@@H](O)[C@@H]2[C@@H]3C(=O)N(C[C@@H]4CCCO4)C(=O)[C@H]3CC[C@H]12 | - | - | - | 0 | - | -
COc1ccc(C2CC(c3ccccc3)=NN2C(=O)CCCC(=O)O)cc1 (stereo not given) | 0 | 0 | 0 | 0 | 0 | 0
CN(C)CCCN(C(=O)c1ccc(C(=O)c2ccccc2)cc1)c1nc2ccc(F)cc2s1 | 0 | ? | 0 | 0 | 0 | ?
CSc1nc(-c2ccc(Cl)cc2)c(C#N)c(=O)[nH]1 | 0 | 0 | 0 | 0 | 0 | ?
O=C(Cc1c(F)cccc1Cl)Nc1cc(S(=O)(=O)N2CCOCC2)ccc1N1CCOCC1 | 0 | 0 | 0 | - | 0 | 50.1µM
CCCCOC(=O)/C(C#N)=C/c1ccc(-c2ccc(Br)cc2)o1 | 0 | 0 | 0 | - | - | 0

Source: PubChem
